Experimental findings from PubChem BioAssay (EPA / NIEHS) are described below.

The source made the active and inactive calls. Rule for the calls: active = hit-call score of the fitted dose curve at least 0.9, where 1 is the maximum; inactive = score below 0.9.

By AC50 is commonly meant the concentration giving half of the maximal activity seen.

This experiment in a line: ATG_Sox_CIS: Attagene CIS-FACTORIAL HepG2 Assay for human SRY-box transcription factor (SOX) (AID 2282960). Particulars: HepG2 Attagene cis-factorial SOX reporter, mRNA; actives raise or lower the signal. As to the method: ATG_CIS is a cell-based, multiplexed-readout assay that uses HepG2, a human liver cell line, with measurements taken at 24 hours after chemical dosing in a 24-well plate.ATG_Sox_CIS is one of 52 assay component(s) measured or calculated from the ATG_CIS assay. It is designed to make measurements of mRNA induction, a form of inducible reporter, as detected with fluorescence intensity signals by Reverse transcription polymerase chain reaction (RT-PCR) and Capillary electrophoresis technology.Data from the assay component ATG_Sox_CIS was analyzed into 1 assay endpoint. This assay endpoint, ATG_Sox_CIS, was analyzed with bidirectional fitting relative to DMSO as the negative control and baseline of activity. Using a type of inducible reporter, measures of mRNA for gain or loss-of-signal activity can be used to understand the reporter gene at the transcription factor-level as they relate to the gene SOX1. Furthermore, this assay endpoint can be referred to as a primary readout, because this assay has produced multiple assay endpoints where this one serves a reporter gene function. To generalize the intended target to other relatable targets, this assay endpoint is annotated to the dna binding intended target family, where the subfamily is HMG box protein.
Human liver HepG2 cells are transiently transfected with multiple reporter transcription units (MRTUs) in 6-well plates using FuGene 6 reagent (Roche; 3 ml FuGene/1 mg DNA). The MRTU constructs are regulated by a cis-regulating element (promoter). […] A major difference between the CIS and TRANS system is that in CIS activities of endogenous TFs are measured, whereas the TRANS assay evaluates changes in activities of exogenous, chimeric NR-Gal4 proteins. […] At the end of 24 hour incubation, total RNA was isolated using TriZol reagent (Invitrogen). The isolated RNA is then reverse-transcribed using oligo(dT) primer and Mo-MLV reverse transcriptase (Invitrogen) with DNAse I (Ambion) treatment for 30 min. The one-tenth of the produced cDNA was amplified by PCR using Taq DNA polymerase (Invitrogen) and two reporter sequence-specific primers. The PCR products were fluorescently labeled by primer extension with 6-arboxyfluorescein (6-FAM) 5'-labeled reporter sequence-specific primer (2 min at 95 C, 20 s at 68 C and 10 min at 72 C) and these products were digested with 5U of HpaI (New England Biolabs) for 2h at 37 C. The fragments were purified using Qiaquick PCR columns (Qiagen), analyzed on an ABI 3130xL genetic analyzer (Applied Biosystems) with peak positions identified by using a set of X-rhodamine (ROX)-labeled MapMarker1000 molecular weight standards (BioVentures). The raw capillary electrophoresis data was processed using Attagraph software (Attagene).
With `CCCCCCCC/C=C\CCCCCCCC(=O)O`, the compound was called inactive.

As for `c1cc(C(c2ccc(OCC3CO3)cc2)C(c2ccc(OCC3CO3)cc2)c2ccc(OCC3CO3)cc2)ccc1OCC1CO1` (stereo not given), the compound was called inactive.

Turning to `CC(=O)OC1C2(C)CCC(C2)C1(C)C` (stereo not given), the outcome was inactive.

For `O=C(O)c1cc(Cl)cc([N+](=O)[O-])c1Cl`, the result was inactive.

Regarding `O=C(c1ccccc1)C1CCC1`, the compound was classed as inactive.

In the case of `COC(F)(F)C(F)(C(F)(F)F)C(F)(F)F`, the result was inactive.

For `CCOc1ccc(N)c([N+](=O)[O-])c1`, the outcome was inactive.

Regarding `CCOC(F)(F)C(F)(F)C(F)(F)C(F)(F)F`, the compound was classed as inactive.

On to `COC(=O)C1=C(C)NC(C)=C(C(=O)OCC(C)C)C1c1ccccc1[N+](=O)[O-]` (stereo not given), for which the compound was called inactive.

On to `NC(=O)C1CO1` (stereo not given), for which the outcome was inactive.

As to `C=C1C2CCC(C2)C1(C)C` (stereo not given), the call was inactive.

On to `OC1CCCC1`, for which the compound was called inactive.

As to `CCOC(=O)CC(C(C)=O)C(C)=O`, the outcome was inactive.

In the case of `C=CC(=O)OCCC(=O)O`, the compound was classed as inactive.

In the case of `CC1(C)O[C@@H]2C[C@H]3[C@@H]4C[C@H](F)C5=CC(=O)CC[C@]5(C)[C@H]4[C@@H](O)C[C@]3(C)[C@]2(C(=O)CO)O1`, the compound was classed as inactive.

`CC(=O)OCc1ccco1`: the outcome was inactive.

In the case of `Cc1cccc(N(C)C(=S)Oc2ccc3ccccc3c2)c1`, the call was inactive.

As for `CC1=CC[C@H]2C[C@@H]1C2(C)C`, the result was inactive.

Regarding `CCCCC(CC)CCC(CC(C)C)OS(=O)(=O)O` (stereo not given), the result was inactive.

For the compound `CCC(CC)C(=O)O`, the call was inactive.

Take `O=C(/C=C/C=C/c1ccc2c(c1)OCO2)N1CCCCC1`: the outcome was inactive.

Take `NC(=O)OCC(COC(N)=O)c1ccccc1`: the call was inactive.

On to `O=C(O)CCCCCCCCCC(=O)O`, for which the compound was classed as inactive.

With `Cc1oncc1C(=O)Nc1ccc(C(F)(F)F)cc1`, the compound was classed as inactive.

In the case of `CC(=O)OCC(C)OC(C)=O` (stereo not given), the compound was classed as inactive.

Turning to `CCCOCCOCCOCCO`, the result was inactive.

In the case of `CC(C)C1=CC2=CC[C@@H]3[C@](C)(CCC[C@@]3(C)C(=O)O)[C@H]2CC1`, the AC50 was 169 µM (active).

With `C=C(C)c1cccc(C(C)(C)N=C=O)c1`, the outcome was inactive.

For the compound `CCCCCC/C=C\CCCCCCCC(=O)O`, the outcome was inactive.

Consider `CCO[Si](CCCN=C=O)(OCC)OCC`, for which the compound was classed as inactive.

As for `N=c1ccn2c(n1)O[C@H]1[C@H](O)[C@@H](CO)O[C@H]12`, the compound was classed as inactive.

Regarding `Nc1ccc(N=Nc2ccccc2)c(N)n1`, the result was inactive.

For `O=C1CCCC(=O)O1`, the outcome was inactive.

`CC(C)CCCCCOC(=O)CCS`: the compound was called inactive.

Consider `C=COCCCC`, for which the result was inactive.

Take `CC(C)c1ccc(C=O)cc1`: the result was inactive.

On to `CCCCCCCCc1ccc(Nc2ccc(CCCCCCCC)cc2)cc1`, for which the result was inactive.

On to `C=CCOCC(O)CCl` (stereo not given), for which the result was inactive.

Take `C=C(C)C(=O)OCC(C)C`: the call was inactive.

In the case of `NC(=O)c1ccccc1O`, the result was inactive.
